The values below come from PubChem BioAssay AID880 (National Center for Advancing Translational Sciences (NCATS), 2007).

The whole screen tested about 230,000 compounds, of which about 1,000 (0.43%) were called active. A call without a number means that no potency is given here. The call rests on the fitted dose curve; in most records, active means well fitted inhibition curve with a large enough effect (not every such curve was filed as active); inactive means no such curve, though single readings can be large or run the other way. Only a selection was taken, and actives are over-represented in it overall.
Potency means the concentration at half of the fitted maximal effect.

For this assay, the target named is Guanine nucleotide-binding protein G(i) subunit alpha-1 (Homo sapiens) (UniProt P63096). The assay can be described thus: qHTS Assay for Inhibitors of RGS12 GoLoco Motif Activity (Red Fluorophore). Further: nearly all actives have a fitted effect of over 30% in size. The settings on record: Gai1:RGS12 GoLoco peptide FP, rhodamine, 10 min; series mostly up to 61.6 µM. Background: Quantitative high-throughput screening tests each substance at several concentrations.
Guanine nucleotide-binding protein G(i) subunit alpha-1 (Homo sapiens), sequence (P63096 whole entry, looked up): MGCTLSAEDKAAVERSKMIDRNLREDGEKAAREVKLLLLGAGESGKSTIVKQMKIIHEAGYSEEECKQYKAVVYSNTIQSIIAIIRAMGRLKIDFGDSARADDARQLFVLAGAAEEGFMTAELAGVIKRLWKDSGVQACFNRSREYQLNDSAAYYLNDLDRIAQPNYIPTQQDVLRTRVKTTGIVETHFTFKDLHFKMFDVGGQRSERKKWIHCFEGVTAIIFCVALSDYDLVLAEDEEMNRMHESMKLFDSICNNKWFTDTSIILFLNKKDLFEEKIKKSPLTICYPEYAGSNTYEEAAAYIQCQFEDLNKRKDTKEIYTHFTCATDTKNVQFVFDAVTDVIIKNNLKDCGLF
`COc1ccc(CC(=O)N2N=C(C)CC2(O)C(F)(F)F)cc1` (configuration not stated): the Potency entry was “inactive”.
On to `CCn1c(=O)c2cc(C(=O)Nc3cccc(C(C)=O)c3)sc2c2ccccc21`, for which the Potency result is “inactive”.
Next, `C=CC(=O)c1ccc2ccccc2c1`: “inactive”; `COc1ccc(C2C(C#N)=C(N)Oc3cc(N)ccc32)cc1OC` (configuration not stated): “inactive”.
As for `O=C(CC1SC(=Nc2ccccc2)N(Cc2ccccn2)C1=O)Nc1cccc(Cl)c1` (configuration not stated), the Potency result was “inactive”.
Consider `CCOC(=O)C1CCCN(C(=O)COc2ccc(N(C)S(=O)(=O)c3ccc(C)cc3)cc2)C1` (configuration not stated), for which the Potency result was “inactive”.
In the case of `CSC(=S)N/N=C/c1c[nH]c2ccccc12`, the Potency entry was “inactive”.
Regarding `Cc1ccc(S(=O)(=O)c2ccc(Oc3ccccc3)cc2)cc1`, the Potency entry was “inactive”.
With `Cc1ccccc1NC(=S)Nc1cccc([N+](=O)[O-])c1` the entry was “inactive”; with `CCOC(=O)N/N=C/c1cn(Cc2ccccc2Cl)c2ccccc12`, “inactive”; with `Cc1ccccc1Cn1c2ccccc2c2cnn(CC(=O)NCc3ccco3)c(=O)c21`, “inactive”.
Take `C/C(=N\NC(=S)NC1CCCCC1)c1ccc(C)o1`: the Potency result was “inactive”.
With `CC(C)S(=O)(=O)c1csc(NC(=O)Nc2ccc(Cl)cc2)c1Cl` the entry was “inactive”; with `CC(C)=CCC[C@]1(C)[C@@H](CC=C(C)C)C[C@@]2(CC=C(C)C)C(=O)[C@]1(C(=O)C(C)C)C(=O)C(CC=C(C)C)=C2O`, “inactive”; with `N#C/C(=C/c1ccc(N2CCCCC2)o1)C(=O)NCCc1c[nH]c2ccccc12`, “inactive”.
Consider `O=c1[nH]c2c(c(=O)n1Cc1ccccc1)CCC2`, for which the Potency result was “inactive”.
With `CC(=O)Nc1ccc(NC(=O)COc2ccc(S(=O)(=O)NC(C)c3ccccc3)cc2)cc1` (configuration not stated) the entry was “inactive”; with `O=C1CC(c2ccccc2)=NN1c1ccc([N+](=O)[O-])cc1`, “inactive”.
`COC(=O)CCCCCN1C(=O)NC(c2ccc(-c3ccccc3)cc2)C(C(=O)OCc2ccccc2)=C1C` (configuration not stated): the Potency result was “inactive”.
Regarding `COc1cc(C(=O)NCc2ccc3c(c2)cc(C)n3C)cc(OC)c1OC`, the Potency entry is “inactive”.
Next, `Cc1cc(C(=O)NNC(=S)Nc2ccccc2C)cs1`: “inactive”.
Turning to `CC(=O)c1ccc(OCCN2CCOCC2)cc1`, the Potency result was “inactive”.
As to `COC(C(=O)Nc1ccc(S(=O)(=O)Nc2ccc(C)c(C)c2)cc1)c1ccccc1` (configuration not stated), the Potency result is “inactive”.
`O=C1C=CC(=O)N1c1ccc(N2CCCCC2)cc1`: the Potency is 5.01 µM (active).
With `COc1ccc(CC(N)C(=O)NC2C(O)[C@H](n3cnc4c(N(C)C)ncnc43)O[C@@H]2CO)cc1` (some centres not stated) the entry was “inactive”; with `CN1CCN(/N=C2/C(=O)Nc3ccc([N+](=O)[O-])cc32)CC1`, “inactive”; with `COc1ccc2c(c1)C(=C(C#N)C#N)C(=O)N2CCc1ccccc1`, “inactive”.
Take `N#Cc1ccccc1CN1C(=O)S/C(=C/c2cccn2-c2cccc(C(=O)O)c2)C1=O`: the Potency entry was “inactive”.
Consider `O=c1[nH]c2ccccc2n2c(-c3ccccc3)nnc12`, for which the Potency is 12.6 µM (active).
Consider `CCOC(=O)c1cc2n(c1N)-c1ccccc1C2=O`, for which the Potency is 17.8 µM (active).
In the case of `CN(C)C(=O)c1coc2nc3ccccc3nc12`, the Potency result is “inactive”.
As to `CCCCNC(=O)Nc1c(C)cc(SC#N)cc1C`, the Potency entry is “inactive”.
As to `COc1cccc(-c2cc(=O)c3cc(NC(=O)c4ccc(C)cc4)ccc3[nH]2)c1`, the Potency entry was “inactive”.
In the case of `COc1ccc(-c2nc(-c3ccccc3)oc2Nc2ccc3ccccc3c2)cc1`, the Potency result was “inactive”.
Next, `CC(C)=CCN1CCC2(CCc3ccccc32)CC1`: “inactive”.
As for `O=C(NCc1ccco1)O[C@@H]1C(=O)c2cc(Br)ccc2O[C@H]1c1ccc2c(c1)OCO2`, the Potency result was “inactive”.
For the compound `NC(=O)C(=O)N/N=C/c1ccc([N+](=O)[O-])o1`, the Potency result is “inactive”.
As for `CCOC(=O)Nc1ccccc1N1C(=O)c2ccccc2C1=O`, the Potency result was “inactive”.
As for `O=c1[nH]c2cccnc2n1-c1ccc([N+](=O)[O-])cc1`, the Potency entry is “inactive”.
On to `CC(C)(C)NC(=O)c1ccc(Cn2cc(C(F)(F)F)ccc2=O)cc1`, for which the Potency entry is “inactive”.
As to `CC#CC[N+](C)(C)CCCCCC`, the Potency entry was “inactive”.
In the case of `CC1(C)CC(N2CCN(C(c3ccccc3)c3ccccc3)CC2)=CC(=[N+]2CCCCC2)C1`, the Potency is 17.8 µM (active).
Next, `Cc1nc(-c2ccccc2)sc1C(=O)/C=C/N(C)C`: “inactive”; `CCOC(=O)C1=C(C(=O)OCC)C(C(=O)OCC)N(S(=O)(=O)C(F)(F)F)c2ccccc21` (configuration not stated): “inactive”.
Take `COc1ccc(-c2c(C)cc3oc(=O)cc(-c4ccccc4)c3c2C)cc1C=O`: the Potency result is “inactive”.
For `COc1ccc(OCCC(=O)c2ccc(OC)cc2)cc1`, the Potency result was “inactive”.
Take `O=C(Nc1ccc(N2CCOCC2)cc1)c1ccc(-c2ccccc2[N+](=O)[O-])o1`: the Potency result is “inactive”.
Turning to `CCCCOC(=O)Cn1c(=O)n(CC(=O)OCCCC)c2cc(C)ccc21`, the Potency result was “inactive”.
Next, `O=C(Nc1ccc(O)cc1)c1ccccc1O`: “inactive”; `C[N+]1(CCNC(=O)/C=N/O)CCCCC1`: 12.6 µM (active); `C[N+](C)(C)CCNC(=O)c1c(O)c2c([nH]c1=O)CCCC2`: 1.12 µM (active).
In the case of `C=CC(=O)OCCOCCOCCOCCOC(=O)C=C`, the Potency entry is “inactive”.
As to `COC(=O)[C@@H]1CC2=CC(=O)CC[C@]2(C)[C@@]23O[C@@H]2C[C@@]2(C)[C@@H](CC[C@@]24CCC(=O)O4)[C@H]13`, the Potency result is “inactive”.
`COc1ccc(-c2csc3nc(-c4ccccc4F)oc(=O)c23)cc1OC`: the Potency entry was “inactive”.
As to `CCCCCCn1c(SCC(=O)c2ccccc2)nc2c1c(=O)[nH]c(=O)n2C`, the Potency entry was “inactive”.
`CC(=O)N/N=C(\C)c1ccc(Br)cc1Br`: the Potency result is “inactive”.
Next, `O=C1CC(N2CCN(C(c3ccccc3)c3ccccc3)CC2)C(=O)N1` (configuration not stated): “inactive”.
As for `CC1=C/C(=N\OS(=O)(=O)c2ccccc2)C=CC1=O`, the Potency was 28.2 µM (active).
Consider `COc1ccc(S(=O)(=O)N2CN(CCc3ccc(OC)c(OC)c3)c3nc4ccccc4nc32)cc1`, for which the Potency result is “inactive”.
Turning to `COCCNC(=O)/C(C#N)=C/c1nc(N(C)C)n(-c2ccc(F)cc2)c1Cl`, the Potency entry is “inactive”.
As to `Cc1cccc(N2C(=O)SC(SC(=Nc3ccccc3)Nc3ccccc3)C2=O)c1` (configuration not stated), the Potency entry is “inactive”.
Consider `CCN1/C(=C\c2ccc3ccccc3[n+]2CC)Sc2cc(C)ccc21`, for which the Potency result is “inactive”.
